Some compounds were tested as several samples or in several runs, with calls that do not always agree. Active and inactive are the calls of the source. Rule for the calls: active = hit-call score of the fitted dose curve at least 0.9, where 1 is the maximum; inactive = score below 0.9.

Myc proto-oncogene protein (Homo sapiens), sequence (P01106 whole entry, looked up): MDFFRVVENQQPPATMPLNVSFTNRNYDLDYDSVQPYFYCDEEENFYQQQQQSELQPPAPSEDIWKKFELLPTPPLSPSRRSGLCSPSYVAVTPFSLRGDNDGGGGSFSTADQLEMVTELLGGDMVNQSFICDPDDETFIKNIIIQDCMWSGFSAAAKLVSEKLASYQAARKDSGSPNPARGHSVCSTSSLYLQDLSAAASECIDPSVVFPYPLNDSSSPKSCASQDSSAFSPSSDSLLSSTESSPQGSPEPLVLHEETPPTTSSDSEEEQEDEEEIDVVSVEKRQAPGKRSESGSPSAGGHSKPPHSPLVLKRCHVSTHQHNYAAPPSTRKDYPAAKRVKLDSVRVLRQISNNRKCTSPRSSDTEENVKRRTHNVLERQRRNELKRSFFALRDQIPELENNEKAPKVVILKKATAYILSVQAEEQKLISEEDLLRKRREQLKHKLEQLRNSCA

The assay deals with Myc proto-oncogene protein (Homo sapiens) (UniProt P01106). The experiment in a line: ATG_Myc_CIS: Attagene CIS-FACTORIAL HepG2 Assay for human Myelocytomatosis (Myc) Proto-Oncogene Transcription Factor (AID 2282990). The settings on record: HepG2, Attagene cis-reporter transcription factor activity; actives raise or lower the signal. Here is the method:
ATG_CIS is a cell-based, multiplexed-readout assay that uses HepG2, a human liver cell line, with measurements taken at 24 hours after chemical dosing in a 24-well plate.ATG_Myc_CIS is one of 52 assay component(s) measured or calculated from the ATG_CIS assay. It is designed to make measurements of mRNA induction, a form of inducible reporter, as detected with fluorescence intensity signals by Reverse transcription polymerase chain reaction (RT-PCR) and Capillary electrophoresis technology.Data from the assay component ATG_Myc_CIS was analyzed into 1 assay endpoint. This assay endpoint, ATG_Myc_CIS, was analyzed with bidirectional fitting relative to DMSO as the negative control and baseline of activity. Using a type of inducible reporter, measures of mRNA for gain or loss-of-signal activity can be used to understand the reporter gene at the transcription factor-level as they relate to the gene MYC. Furthermore, this assay endpoint can be referred to as a primary readout, because this assay has produced multiple assay endpoints where this one serves a reporter gene function. To generalize the intended target to other relatable targets, this assay endpoint is annotated to the dna binding intended target family, where the subfamily is basic helix-loop-helix leucine zipper.
Human liver HepG2 cells are transiently transfected with multiple reporter transcription units (MRTUs) in 6-well plates using FuGene 6 reagent (Roche; 3 ml FuGene/1 mg DNA). The MRTU constructs are regulated by a cis-regulating element (promoter). […] A major difference between the CIS and TRANS system is that in CIS activities of endogenous TFs are measured, whereas the TRANS assay evaluates changes in activities of exogenous, chimeric NR-Gal4 proteins. […] At the end of 24 hour incubation, total RNA was isolated using TriZol reagent (Invitrogen). The isolated RNA is then reverse-transcribed using oligo(dT) primer and Mo-MLV reverse transcriptase (Invitrogen) with DNAse I (Ambion) treatment for 30 min. The one-tenth of the produced cDNA was amplified by PCR using Taq DNA polymerase (Invitrogen) and two reporter sequence-specific primers. The PCR products were fluorescently labeled by primer extension with 6-arboxyfluorescein (6-FAM) 5'-labeled reporter sequence-specific primer (2 min at 95 C, 20 s at 68 C and 10 min at 72 C) and these products were digested with 5U of HpaI (New England Biolabs) for 2h at 37 C. The fragments were purified using Qiaquick PCR columns (Qiagen), analyzed on an ABI 3130xL genetic analyzer (Applied Biosystems) with peak positions identified by using a set of X-rhodamine (ROX)-labeled MapMarker1000 molecular weight standards (BioVentures). The raw capillary electrophoresis data was processed using Attagraph software (Attagene).
As to `O=C(NC(=O)c1c(F)cccc1F)Nc1ccc(OC(F)(F)C(F)OC(F)(F)F)c(Cl)c1` (stereo not given), the result was inactive. On the same count and under the same terms, with `CCC(C)(NC(=O)c1cc(Cl)c(C)c(Cl)c1)C(=O)CCl` (stereo not given) the entry was “inactive”; with `CNC(=O)/C=C(\C)OP(=O)(OC)OC`, “inactive”. The same measure, in the same setting: with `O=C(O)C(F)(F)C(F)(F)C(F)(F)C(F)(F)C(F)(F)C(F)(F)C(F)(F)F` the entry was “inactive”. The same measure, in the same setting: the same measure for `CNC(=O)CSP(=S)(OC)OC`: “inactive”. With `CCN(CC)C(=O)SCc1ccc(Cl)cc1`, the call was inactive.

Consider `COP(=O)(OC)OC=C(Cl)Cl`, for which the molecule was classed as inactive.

On to `COc1nn(CSP(=S)(OC)OC)c(=O)s1`, for which the result was inactive.

Regarding `O=C(O)COc1ccc(Cl)cc1Cl`, the result was inactive. With `Oc1ccc(Cl)cc1Cc1ccccc1`, the AC50 (in general, the concentration at which the activity in the assay is half-maximal) is 6.37 µM (active) and the molecule was called inactive.

On to `COC(=O)c1ccccc1CS(=O)(=O)NC(=O)Nc1nc(OC)cc(OC)n1`, for which the outcome was inactive. On the same count and under the same terms, with `O=[N+]([O-])/N=C1\NCCN1Cc1ccc(Cl)nc1` the entry was “inactive”. In the case of `Oc1cc(Cl)ccc1Oc1ccc(Cl)cc1Cl`, the molecule was classed as inactive and the AC50 was 10.6 µM (active).

Regarding `CCC(C)(C)C(=O)OC1=C(c2ccc(Cl)cc2Cl)C(=O)OC12CCCCC2`, the AC50 was 4.04 µM (active). On to `CC(C)N(C(=O)COc1nnc(C(F)(F)F)s1)c1ccc(F)cc1`, for which the result was inactive.

In the case of `O=C(Nc1ccccc1)Nc1cnns1`, the result was inactive. On the same count and under the same terms, with `Clc1ccccc1-c1nnc(-c2ccccc2Cl)nn1` the entry was “inactive”; with `O=C(O)CCCOc1ccc(Cl)cc1Cl`, “inactive”.

For the molecule `COP(=S)(OC)Oc1ccc(SC)c(C)c1`, the call was inactive.

Turning to `N#CN`, the result was inactive.

`CCCN(CCC)c1c([N+](=O)[O-])cc(C(F)(F)F)cc1[N+](=O)[O-]`: the molecule was called inactive.

`CC(C)(C)C(O)/C(=C\c1ccc(Cl)cc1Cl)n1cncn1` (stereo not given): the call was inactive. On to `O=C1c2ccccc2C(=O)N1SC(Cl)(Cl)Cl`, for which the molecule was classed as inactive. The same measure, in the same setting: with `O=S1OCC2C(CO1)C1(Cl)C(Cl)=C(Cl)C2(Cl)C1(Cl)Cl` (stereo not given) the entry was “inactive”. Still for that read-out and setting: the same measure for `OCCOc1ccccc1`: “inactive”. Still for that read-out and setting: the same measure for `Cc1cc(C)nc(NC(=O)NS(=O)(=O)c2ccccc2C(=O)OC2COC2)n1`: “inactive”; for `CC(C)OC(=O)Nc1cccc(Cl)c1`: “inactive”; for `CCc1ccc(C(=O)NN(C(=O)c2cc(C)cc(C)c2)C(C)(C)C)cc1`: “inactive”. Turning to `CCOc1nc(NC)nc(NC(=O)NS(=O)(=O)c2ccccc2C(=O)OC)n1`, the molecule was called inactive. The same measure, in the same setting: the same measure for `ClC1C(Cl)C(Cl)C(Cl)C(Cl)C1Cl` (stereo not given): “inactive”; for `CC1(c2ccc(Oc3ccccc3)cc2)OC(=O)N(Nc2ccccc2)C1=O` (stereo not given): “inactive”.

For `CCCN(CCOc1c(Cl)cc(Cl)cc1Cl)C(=O)n1ccnc1`, the result was inactive. Same read-out and setting: with `CCS(=O)(=O)c1cccnc1S(=O)(=O)NC(=O)Nc1nc(OC)cc(OC)n1` the entry was “inactive”; with `Cc1[nH]c(=O)n(C(C)(C)C)c(=O)c1Cl`, “inactive”.

As for `CNC(=O)Oc1cccc(N=CN(C)C)c1`, the outcome was inactive. Same read-out and setting: the same measure for `CCC(C)Nc1c([N+](=O)[O-])cc(C(C)(C)C)cc1[N+](=O)[O-]` (stereo not given): “inactive”. The same measure, in the same setting: with `CCOCN(C(=O)CCl)c1c(C)cccc1CC` the entry was “inactive”. Take `[2H]C1([2H])[n+]2ccccc2-c2cccc[n+]2C1([2H])[2H]`: the AC50 is 13.3 µM (active).

Source of the values: PubChem BioAssay (EPA / NIEHS).
